We go through 32 molecules from PubChem BioAssay AID651812 (National Center for Advancing Translational Sciences (NCATS), 2012).

SMILES strings stand for the structures. Hit rate of the full screen: of about 2,100 compounds, about 650 (31%) were called active. Roughly 16% stayed inconclusive and do not appear here. Calls come from the whole dose curve; as a rule, active = well fitted inhibition curve with a large enough effect; inconclusive = small, poorly fitted or top-dose-only effect; inactive = flat fitted curve, though single readings scatter. The list shows a part of the results. Where a call stands in place of a potency, no number is given.
Potency is the fitted concentration of half-maximal effect.

This assay can be described thus: qHTS for inhibitors of Vif-A3G interactions: Cherry picks. Note: nearly all actives have a fitted effect of over 80% in size. As to conditions: HeLa A3G-eYFP + Vif (tagged APOBEC3G with the HIV-1 protein that degrades it), 24 h; Potency: eYFP fluorescence increase; series mostly up to 36.9 µM. From the text:
The recent discovery and characterization of host restriction factors, which provide a potent defense to invading retroviruses, has provided new targets for antiviral drug development. APOBEC3G (A3G) and APOBEC3F (A3F) are potent cytidine deaminases that block HIV-1 replication; HIV-1 expresses the Vif protein, which counteracts A3G and A3F by binding to them and inducing their proteasomal degradation. The Vif-A3G and Vif-A3F interactions provide two potential targets for development of small molecules which can interfere with the ability of Vif to degrade A3G or A3F. […] To identify inhibitors that can interfere with Vif mediated degradation of A3G and A3F, we have developed Hela cell lines that stably express A3G or A3F tagged with eYFP at the C-terminal end (A3G-eYFP or A3F-eYFP, respectively) and Vif. In the absence of an inhibitor, Vif induces degradation of A3G-eYFP and A3F-eYFP, and the cells are not fluorescent. In the presence of an inhibitor, it is expected that Vif will be unable to degrade A3G-eYFP and/or A3F-eYFP, resulting in an increase in yellow fluorescence. In this assay, Vif A3G was screened against the cherry picks ordered from the MLSMR. NIH Chemical Genomics Center [NCGC] NIH Molecular Libraries Probe Centers Network [MLPCN] MLPCN Grant: MH093245 Assay Submitter (PI): Vinay Pathak, National Cancer Institute
A3G-Vif cells were harvested from T225 flask and resuspended in phenol free OPTI-MEM medium with 5% FBS. Then 5 uL of 140,000 cells/mL resuspended cells was dispensed into each well of low base Aurora COC 1,536-well plates (black walled, clear bottom) using a Multidrop Combi dispenser. After overnight culture at 37 deg C with 5% CO2, a total of 23 nL of compounds at 5 selected concentrations from the NPC or positive control (2 mM stock of MG132) in DMSO was transferred to each well of the assay plate using a pintool (Kalypsys, San Diego, CA), and the plates were further incubated at 37 deg C with 5% CO2 for 24 hours. After that, the plates were measured on Acumen Explorer (TTP Lab Tech). The fluorescence was detected by 488 nm/Ex and […].
With `C(=C/c1nccc2c1[nH]c1ccccc12)/c1ccc2c(c1)OCO2`, the Potency entry is “inactive”.

Take `CCOc1ccc(S(=O)(=O)Nc2cc3c(C(=O)OC)c(COC)oc3c3ccccc23)cc1`: the Potency result is “inactive”.

Turning to `N#C/C(=C/c1cccs1)c1ccccn1`, the Potency is 14 µM (active).

`COc1cccc(N2CCN(Cc3nc4scc(-c5ccccc5)c4c(=O)[nH]3)CC2)c1`: the Potency entry was “inactive”.

Turning to `COc1cc(Nc2nc3ccccc3n3nnnc23)cc(OC)c1OC`, the Potency is 20.6 µM (active).

On to `CCOC(=O)C(C)Oc1cccc2c(=O)n(CC(=O)NCc3ccco3)ccc12` (configuration not stated), for which the Potency entry is “inactive”.

On to `CCCCN(C)CC(O)Cn1cc(/C=C/C(=O)c2cccs2)c2ccccc21` (configuration not stated), for which the Potency is 20.6 µM (active).

Consider `CCCNC(=O)c1ccccc1NC(=O)c1ccc2c(c1)NC(=O)C(C)S2` (configuration not stated), for which the Potency result was “inactive”.

On to `Cc1cnc(NC(=O)CC(C)c2ccccc2)s1` (configuration not stated), for which the Potency result is “inactive”.

For the molecule `COc1cc(OC)c(/C=C/c2ccnc3ccccc23)c(OC)c1`, the Potency entry is “inactive”.

Turning to `CC12CC3CC(C)(C1)CC(C(=O)NC(=S)N1CCOCC1)(C3)C2`, the Potency entry is “inactive”.

`C=CCN1C(=O)c2cccc3c(N4CCCCC4)ccc(c23)C1=O`: the Potency is 20.6 µM (active).

`CN1C2=CC=CC=CC2=[N+](C)C12C([N+](=O)[O-])=CC(=[N+]([O-])[O-])C=C2[N+](=O)[O-]` (configuration not stated): the Potency result is “inactive”.

For `O=C1CCCN1c1ccc(S(=O)(=O)Nc2ccc3c(c2)OCCO3)cc1`, the Potency result is “inactive”.

As for `COc1cccc(/C=N/NC(=O)c2cc3c(OC)c(OC)ccc3[nH]2)c1OC`, the Potency result was “inactive”.

In the case of `CC1=NOC(=O)/C1=C\c1ccc(-c2ccc(Br)cc2)o1`, the Potency entry is “inactive”.

In the case of `CCOC(=O)c1c(NC(=O)c2ccc(S(=O)(=O)N3CCC(C)CC3)cc2)sc2c1CCN(C)C2`, the Potency was 18.4 µM (active).

`COc1ccc(C(=O)c2sc3nc(-c4ccc(C)cc4)cc(C(F)(F)F)c3c2N)cc1`: the Potency was 2.06 µM (active).

Consider `COc1ccc(C2C(C#N)=C(N)Oc3cc(N)ccc32)cc1OC` (configuration not stated), for which the Potency entry was “inactive”.

Take `CCN(CC(=O)Nc1ccccc1-c1ccccc1)Cc1nc2ccccc2c(=O)[nH]1`: the Potency result was “inactive”.

With `CC(C)CC[n+]1ccccc1/C=C/c1ccc(N(C)C)cc1`, the Potency is 20.6 µM (active).

As for `COc1ccccc1/C=C/C=N/NC(=O)c1cc(-c2ccc(C)o2)[nH]n1`, the Potency result was “inactive”.

As to `CCC(C)[C@H](NC(=O)N1CC(=O)Nc2ccccc21)C(=O)Nc1ccccc1C` (some centres not stated), the Potency entry is “inactive”.

As for `Cc1ccc(N/C(N)=N/c2nc(CSc3nnc(C)s3)cc(=O)[nH]2)c(C)c1`, the Potency result is “inactive”.

For `Cc1ccc2nc(/C(C#N)=C\c3ccc([N+](=O)[O-])o3)[nH]c2c1`, the Potency was 3.26 µM (active).

Turning to `CCN(CC)C(=O)c1sc2nc(-c3cccs3)cc(-c3ccc(Cl)cc3)c2c1N`, the Potency was 14 µM (active).

`O=C(N/N=C/c1c[nH]c2ccccc12)C1COc2ccccc2O1` (configuration not stated): the Potency result was “inactive”.

For the molecule `O=c1c2cc3ccccc3n2cnn1Cc1ccccc1F`, the Potency result was “inactive”.

On to `COCCN1C(=O)/C(=C/c2ccc(N3CCCC3)cc2C)SC1=S`, for which the Potency was 2.59 µM (active).

As for `COc1cc(/C=C2\C(=N)N3N=CSC3=NC2=O)cc(Br)c1OC(=O)c1ccco1`, the Potency entry is “inactive”.

Take `COc1ccc(-n2nnnc2-c2ccccc2)cc1`: the Potency entry was “inactive”.

As to `CNCC(O)Cn1c2c(c3ccccc31)CCCC2` (configuration not stated), the Potency entry is “inactive”.
